Results on 14 compounds are retold here after PubChem BioAssay.

Experiment [1] deals with Albumin (Bos taurus) (UniProt P02769). Description: bovine serum albumin binders on microarray, profiling panel, artefact control for SMM control protein annotation, biochemical, small-molecule microarray, Alexa647 label, 635/667 nm fluorescence (AID 1118).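 Also: score merges 667 nm emission intensity and signal-to-noise per printed compound spot.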 To be noted: BSA-A647 binding, fluorescence 635 nm, higher = more signal.
Experiment [2] can be described thus: small-molecule microarray binders of probe aXIP, primary screen, biochemical, NeuroSMM set, 635/667 nm fluorescence (AID 1119).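 Also: probe is the protein aXip251-270 applied at 1 µg/mL to compound-printed slides; binding of probe to printed compounds measured as 667 nm fluorescence plus signal to noise.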 To be noted: higher = more signal, called active from +8 up or from −8 down.
Experiment [3] can be described thus: small-molecule binders of probe aNOTCH3, primary screen, biochemical, small-molecule microarray, 635/667 nm fluorescence (AID 1120).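 Also: probe is a biotin-tagged antibody raised against NOTCH3 rather than NOTCH3 protein; score merges spot fluorescence near 667 nm with spot signal to noise.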 As to conditions: higher = more signal.
Experiment [4] is described as follows: small-molecule binders of probe aNOTCH2, primary screen, biochemical, small-molecule microarray, 635/667 nm fluorescence (AID 1121).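 Also: score merges feature fluorescence read at 667 nm with its signal to noise.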 As to conditions: higher = more signal.
Experiment [5] has as its target Carbonic anhydrase 2 (Homo sapiens) (UniProt P00918). Description: CAII small-molecule binders, profiling panel, biochemical, small-molecule microarray, Alexa647-labelled CAII (AID 1122). To be noted: CAII-A647 binding fluorescence, higher = more signal.
Experiment [6] can be described thus: COS7 lysate on small-molecule microarray, probe aHis, 635 nm (AID 1123).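 Also: z-score combines 667nm fluorescence intensity with signal-to-noise per printed compound spot.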 To be noted: COS7 cell lysate, fluorescence, higher = more signal.
A short description of experiment [7]: compound binding in COS7 lysate, probe aLAP1, primary screen, cell lysate, small-molecule microarray (AID 1124).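 Also: lysate comes from COS7 cells expressing LAP1 and is applied at 0.3 µg/mL; score merges spot fluorescence near 667 nm with signal-to-noise over triplicate slides.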 As to conditions: probe aLAP1, fluorescence, higher = more signal.
In experiment [8] the test system is Sam68 (KHDRBS1). The experiment in a line: Sam68 small-molecule binders, primary screen, biochemical, small-molecule microarray, 635 nm fluorescence (AID 1125).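 Also: score merges 667 nm channel intensity with signal to noise over triplicate slides.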 To be noted: small-molecule microarray binding, higher = more signal.
The test system of experiment [9] is Chordin-like protein 2 (CHRDL2). Description: CHRDL2 small-molecule binders, primary screen, biochemical, small-molecule microarray, 635 nm fluorescence (AID 1126).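 Also: printed compound slides probed with Chrdl2 protein at 4 µg/mL for 1 h at 4 C; score merges 667 nm emission intensity with signal to noise over three replicate slides.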 As to conditions: small-molecule microarray binding, fluorescence 635 nm; higher = more signal.
Experiment [10] concerns the target Concanavalin-A (Canavalia ensiformis) (UniProt P02866). The experiment in a line: ConA small-molecule binders, primary screen, artefact control for SMM control protein annotation, biochemical, small-molecule microarray, Alexa647 label, 635 nm (AID 1127).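 Also: z combines 667 nm emission intensity with signal-to-noise across three replicate slides.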 To be noted: ConA-A647 binding fluorescence, higher = more signal.

The source made the active and inactive calls.

Sequence of Albumin (Bos taurus) (P02769 whole entry, looked up): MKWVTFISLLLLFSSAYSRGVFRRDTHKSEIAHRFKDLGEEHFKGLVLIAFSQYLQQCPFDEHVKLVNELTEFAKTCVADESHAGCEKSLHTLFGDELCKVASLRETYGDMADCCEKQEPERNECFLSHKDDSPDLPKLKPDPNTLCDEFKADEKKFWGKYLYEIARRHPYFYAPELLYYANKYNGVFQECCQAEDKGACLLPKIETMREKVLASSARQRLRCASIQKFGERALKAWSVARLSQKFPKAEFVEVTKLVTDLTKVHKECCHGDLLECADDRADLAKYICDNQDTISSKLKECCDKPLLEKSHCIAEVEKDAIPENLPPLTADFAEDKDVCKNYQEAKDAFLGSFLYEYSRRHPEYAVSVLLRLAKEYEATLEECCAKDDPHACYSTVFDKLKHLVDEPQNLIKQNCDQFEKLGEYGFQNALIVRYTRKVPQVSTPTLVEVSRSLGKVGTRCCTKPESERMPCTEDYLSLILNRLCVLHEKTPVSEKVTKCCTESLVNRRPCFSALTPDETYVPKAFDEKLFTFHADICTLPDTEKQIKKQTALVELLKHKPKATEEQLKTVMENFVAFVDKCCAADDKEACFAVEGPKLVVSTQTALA
Sequence of Concanavalin-A (Canavalia ensiformis) (P02866 whole entry, looked up): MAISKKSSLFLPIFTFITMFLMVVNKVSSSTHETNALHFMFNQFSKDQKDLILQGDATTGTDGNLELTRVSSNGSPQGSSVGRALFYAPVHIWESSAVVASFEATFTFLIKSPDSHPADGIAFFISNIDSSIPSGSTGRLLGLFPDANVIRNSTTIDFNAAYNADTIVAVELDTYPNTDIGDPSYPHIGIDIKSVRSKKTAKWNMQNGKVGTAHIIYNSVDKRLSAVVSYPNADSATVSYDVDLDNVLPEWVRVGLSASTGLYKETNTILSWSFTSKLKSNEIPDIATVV

In the case of `COC(=O)[C@@]1(Cc2ccc(F)cc2)[C@@H]2[C@@H](CC(=O)[C@H]2CC(=O)C(=O)N(C)C)CN1C(=O)c1ccccc1`, the composite z-score is 0.998 in experiment [1]; 0.245 in [3]; -0.041 in [4]; 0.73 in experiment [5]; 2.84 in experiment [6]; -0.171 in experiment [7]. Further, the composite z-score is 1.34 in experiment [8], -0.633 in experiment [9] and 1.1 in experiment [10]. Further, the composite Z-score in experiment [2] was 0.742 (inactive).
Take `[N-]=[N+]=Nc1ccccc1C[C@]1(C(=O)NCC(O)CO)N=C(c2ccc(OCCCO)cc2)O[C@H]1c1ccccc1N=[N+]=[N-]` (stereo not given in full): the composite z-score in experiment [1] is 0.376; in [3], 0.0151; in [4], 0.0809; in [5], 0.391; in [6], 1.69; in experiment [7] it was -0.352. The composite z-score is 0.431 in [8], -0.424 in experiment [9] and -0.899 in [10]. For the same compound, in experiment [2], the composite Z-score was 0.045 (inactive).
For `CC(=O)NCCCC[C@@H]1NC(=O)[C@@H]2C[C@H](C(=O)NCCCCCCNC(=O)CS)[C@H](c3cccc(OCCO)c3)N2C1=O`, the composite z-score was -0.133 in experiment [1]; -0.0996 in [3]; -0.151 in experiment [4]; 0.561 in experiment [5]; 1.48 in [6]; 0.689 in experiment [7]. For the same compound, the composite z-score in [8] amounted to 0.825; in experiment [9] it was 0.568; in [10], 0.914. Moreover, the composite Z-score in experiment [2] is 0.405 (inactive).
For `COCCOC(=O)N1C(=O)[C@@]2(c3cc(C#CCCO)ccc31)[C@H](C(=O)N1CCc3cc(OC)c(OC)cc3C1)[C@H]1C(=O)O[C@H](c3ccccc3)[C@H](c3ccccc3)N1[C@@H]2c1ccc(O)cc1`, the composite z-score in experiment [1] is -0.335; in [3], 0.0893; in experiment [4], -0.0846; in experiment [5] it was 0.471; in experiment [6], 2.33; in experiment [7], 0.255. The composite z-score was 1.29 in experiment [8], 0.425 in [9] and 1.04 in [10]. Further, the composite Z-score in experiment [2] was 0.566 (inactive).
As for `O=C1[C@H]2C=C(Br)[C@H](C[C@@H]2OCCCCO)[C@@]12CO2`, the composite z-score in experiment [1] was 0.0664; in experiment [3] it was -0.0918; in [4], -0.162; in experiment [5], -0.191; in [6] it was -0.574; in experiment [7], 0.102. Besides, the composite z-score in experiment [8] is -0.264; in [9] it was 0.483; in experiment [10] it was -0.0118. For the same compound, the composite Z-score in experiment [2] is 0.572 (inactive).
On to `COC(=O)[C@@]1(Cc2ccc(OC)cc2)[C@H]2c3cc(C(=O)N4CCCC4)n(Cc4ccccc4)c3C[C@H]2CN1C(=O)c1ccccc1`, for which the composite z-score in experiment [1] is 1.05; in experiment [3], 1.75; in experiment [4] it was 1.06; in experiment [5], 0.791; in [6], 3.09; in experiment [7] it was 0.399. Moreover, the composite z-score in [8] is 0.846; in [9], -0.401; in experiment [10] it was 1.08. Besides, in experiment [2], the composite Z-score is 0.401 (inactive).
With `CC1(C)[C@@H]2CC(C(O)C3C=CC4C(=O)N(c5ccccc5)C(=O)C4N3Nc3ccccc3)=C[C@H]1C2` (stereo not given in full), the composite z-score is 0.566 in [1]; -0.0144 in experiment [3]; 0.0127 in [4]; 0.408 in experiment [5]; 1.61 in experiment [6]; 0.322 in experiment [7]. The composite z-score stood at 0.031 in experiment [8], 0.684 in [9] and 0.566 in experiment [10]. In experiment [2], the composite Z-score was -0.212 (inactive).
In the case of `CN(C)C(=O)[C@@]1(Cc2ccccc2)N=C(c2ccc(OCCCO)cc2)O[C@H]1c1ccccc1N=[N+]=[N-]`, the composite z-score is 0.952 in [1]; 0.516 in experiment [3]; -0.0422 in [4]; 0.765 in [5]; 2.88 in experiment [6]; 0.935 in experiment [7]. Also, the composite z-score in experiment [8] amounted to 1.29; in experiment [9], 0.152; in experiment [10], 1.13. In addition, in experiment [2], the composite Z-score is -0.0707 (inactive).
Consider `COc1ccc([C@H]2OC[C@@H]3CC4(CC=CC4)C(=O)N32)cc1`, for which the composite z-score in experiment [1] was -0.505; in experiment [3], 0.146; in experiment [4], -0.0662; in experiment [5], 0.278; in experiment [6] it was 0.383; in [7], -0.129. The values for the composite z-score in experiment [8], in experiment [9] and in experiment [10] were 0.964, 1.54 and -0.572, respectively. In addition, in experiment [2], the composite Z-score is 0.544 (inactive).
On to `CCc1oc(CC[C@@H](CO)NC(=O)NCCn2cc(C3(O)CCCCC3)nn2)c(C(=O)OC)c1C(=O)OC`, for which the composite z-score in [1] was -0.272; in experiment [3], 0.232; in experiment [4] it was -0.0813; in experiment [5] it was -0.0227; in [6] it was 0.376; in experiment [7] it was 0.731. Besides, the results for the composite z-score in [8], in [9] and in [10] were 1.18, 0.915 and 1.11, respectively. Further, the composite Z-score in [2] was -0.0435 (inactive).
Regarding `O=C1OCC=C[C@H]2OC34C=CCN(c5ccc6ccccc6c5)C(=O)[C@H]3N(CCCCCCO)C(=O)[C@@H]4[C@@H]12` (stereo not given in full), the composite z-score in experiment [1] is 0.39; in [3], -0.241; in experiment [4], -0.0472; in experiment [5], 0.837; in experiment [6] it was 0.818; in experiment [7], 0.941. The composite z-score in [8] was -1.42; in experiment [9] it was -0.677; in experiment [10], -0.486. Moreover, the composite Z-score in experiment [2] was 0.164 (inactive).
For the compound `CCOC(=O)C[C@H]1[C@H](OC(=O)c2cc3ccccc3oc2=O)[C@@H](NC(=O)C2CCCCC2)c2cc(OCCCO)ccc2N1C(=O)c1ccccc1`, the composite z-score in experiment [1] was 0.266; in experiment [3] it was 0.281; in [4] it was -0.0482; in experiment [5], 0.274; in experiment [6] it was 0.112; in experiment [7] it was -0.0802. Also, the composite z-score in experiment [8] stood at 1.04; in [9] it was 0.438; in experiment [10], 0.282. The composite Z-score in [2] was -0.275 (inactive).
With `COc1ccc(C(=O)Nc2cccc(CN3C(=O)[C@]4(O[C@H](CCO)[C@@H]([Si](C)(C)c5ccc(OC)cc5)[C@@H]4C)c4ccccc43)c2)cc1`, the composite z-score was 0.0296 in [1]; 0.0297 in [3]; -0.112 in experiment [4]; 0.41 in experiment [5]; 0.787 in experiment [6]; 0.593 in experiment [7]. Also, the figures for the composite z-score in experiment [8], in [9] and in [10] were 1.21, 0.379 and 1.13, respectively. For the same compound, the composite Z-score in experiment [2] is -0.494 (inactive).
Consider `C=C(/C(=C/C[C@@H](OC(C)=O)c1ccc(OCCO)cc1)c1cnc2ccccc2c1)C(C)C`, for which the composite z-score in experiment [1] is 0.444; in [3], -0.0362; in experiment [4] it was -0.17; in [5], 0.425; in experiment [6] it was 0.387; in experiment [7], -0.0638. Besides, the composite z-score in [8] amounted to 0.713; in [9], 0.159; in experiment [10] it was 0.806. Moreover, the composite Z-score in [2] was -0.199 (inactive).
